This assay addresses Interleukin-8 (IL8, CXCL8), C-terminal His-tagged (Homo sapiens, UniProt P10145 SEQ:1-72). Description: competition; competition TR-FRET. The conditions noted are these: tags: C-terminal 6xHis (Sino Biological); ssRNA; 2'-F G, 2'-OMe A/C/U, 5' C6NH2, 3' idT. The protocol:
Activity of each of these variants were tested using a time resolved competition TR-FRET assay in which the labeled parent Aptamer 3 was competed with increasing concentrations of unlabeled variants for binding to IL8 (FIG. 14). Briefly, 2-fold dilutions of thermally equilibrated aptamers were made in TR-FRET Buffer (50 mM MOPS, pH 7.4, 125 mM NaCl, 5 mM KCl, 50 μM CHAPS, 0.1 mg/mL BSA, 1 mM CaCl₂, and 1 mM MgCl₂). 5 μL of aptamer or control solution was added to 5 μl mix of 10 nM C-terminal His-tagged-IL8, 60 nM ALEXA FLUOR® 647-labeled Aptamer, and 5 nM anti-His-Eu (Perkin Elmer) in a black wall low volume 384 well plate (Greiner). For control, 5 μl of 1000-fold excess of unlabeled parent aptamer or 5 μl TR-FRET buffer alone was added to the mix of ALEXA FLUOR® 647-labeled aptamer, His-IL8, and anti-His-Eu. The plate was covered with a plate seal and subsequently incubated in the dark for 1 hour at room temperature. The plate was read on a Biotek CYTATION™ 5 plate reader. […]
To better understand the sequence requirements and confirm the stem structures of members of the Aptamer 8 family as determined from sequence covariation analysis from both the primary and secondary (degenerate) selections, a series of variants which included mutations and deletions to the predicted stems (Tables 45 and 46) were synthesized and screened. […]
On the technique in general: Time-resolved FRET reads energy transfer from a long-lived donor to a nearby acceptor.
In turn, CGGUGGGAAAUGUGAGAUGGGUUACCG had a binding signal of roughly 2.5 fold worse than Aptamer 8.
As to CGGCGGGAAAUGUGAGAUGGGUUGCCG, the binding signal is roughly 2.5 fold worse than Aptamer 8.

For the origin of these results see patent publication US20210230599, “STEM-LOOP COMPOSITIONS AND METHODS FOR INHIBITING INTERLEUKIN-8” (VITRISA THERAPEUTICS, INC., published 2021).
